# Measured values from paper PMC7862700, “An all-to-all approach to the identification of sequence-specific readers for epigenetic DNA modifications on cytosine”.
# Tests used:
# Test in all cases: DAPPL (digital affinity profiling via proximity ligation, sequencing); 10 mM Tris-HCl pH 7.5, 50 mM NaCl, 1 mM DTT, 4% glycerol, room temperature, 30 min; GST-TFs on glutathione beads, 16-mer random dsDNA library, 0.1% formaldehyde crosslink after washing; high values mean tight binding
# FEV = biological target: T1, FEV (Homo sapiens, UniProt Q99581 1-238); details: protein: recombinant; tags: N-terminal GST; dsDNA, one strand shown
# T1 sequence: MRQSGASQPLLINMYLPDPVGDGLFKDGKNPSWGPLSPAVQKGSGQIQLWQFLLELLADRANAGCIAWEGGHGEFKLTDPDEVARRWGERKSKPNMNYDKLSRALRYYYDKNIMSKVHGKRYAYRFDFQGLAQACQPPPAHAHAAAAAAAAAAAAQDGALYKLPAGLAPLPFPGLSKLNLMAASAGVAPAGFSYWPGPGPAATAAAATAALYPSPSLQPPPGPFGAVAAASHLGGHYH
# Outline: (§1)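 GST fusions of human transcription factors were expressed in yeast and captured with glutathione beads. Once given DNA barcodes and pooled alongside a tag-only sample, they were incubated for 30 min at room temperature with 200 nmole of a random double-stranded 16-mer DNA library in Tris/NaCl/DTT/glycerol buffer, then washed, crosslinked (0.1% formaldehyde), proximity-ligated, PCR-amplified and sequenced on an Illumina NextSeq500. The binding signal of each hexamer is its read frequency for a factor divided by its frequency for the tag-only sample.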
# ETV5 = ETV5 (Homo sapiens, UniProt P41161 1-510); details: protein: recombinant; tags: N-terminal GST; dsDNA, one strand shown
# ETV5, sequence (P41161 whole entry): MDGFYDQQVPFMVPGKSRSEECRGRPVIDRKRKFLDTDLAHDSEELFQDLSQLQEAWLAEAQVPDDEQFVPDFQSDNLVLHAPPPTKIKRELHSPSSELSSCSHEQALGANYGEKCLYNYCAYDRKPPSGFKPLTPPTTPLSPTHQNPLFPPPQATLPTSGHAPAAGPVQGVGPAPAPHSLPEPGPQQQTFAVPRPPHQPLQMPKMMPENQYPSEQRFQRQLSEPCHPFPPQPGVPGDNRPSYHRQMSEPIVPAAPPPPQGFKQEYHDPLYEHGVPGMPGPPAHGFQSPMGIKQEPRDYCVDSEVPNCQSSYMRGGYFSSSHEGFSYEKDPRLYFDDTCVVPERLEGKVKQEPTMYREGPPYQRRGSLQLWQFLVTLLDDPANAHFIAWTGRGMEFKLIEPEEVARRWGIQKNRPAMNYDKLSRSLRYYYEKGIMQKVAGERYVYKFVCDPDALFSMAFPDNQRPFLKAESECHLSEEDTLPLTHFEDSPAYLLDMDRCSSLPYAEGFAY
# Outline: as §1
# HSF1 = HSF1 (Homo sapiens, UniProt Q00613 1-529); details: protein: recombinant; tags: N-terminal GST; chain copies: 3; dsDNA, one strand shown
# HSF1, sequence (Q00613 whole entry): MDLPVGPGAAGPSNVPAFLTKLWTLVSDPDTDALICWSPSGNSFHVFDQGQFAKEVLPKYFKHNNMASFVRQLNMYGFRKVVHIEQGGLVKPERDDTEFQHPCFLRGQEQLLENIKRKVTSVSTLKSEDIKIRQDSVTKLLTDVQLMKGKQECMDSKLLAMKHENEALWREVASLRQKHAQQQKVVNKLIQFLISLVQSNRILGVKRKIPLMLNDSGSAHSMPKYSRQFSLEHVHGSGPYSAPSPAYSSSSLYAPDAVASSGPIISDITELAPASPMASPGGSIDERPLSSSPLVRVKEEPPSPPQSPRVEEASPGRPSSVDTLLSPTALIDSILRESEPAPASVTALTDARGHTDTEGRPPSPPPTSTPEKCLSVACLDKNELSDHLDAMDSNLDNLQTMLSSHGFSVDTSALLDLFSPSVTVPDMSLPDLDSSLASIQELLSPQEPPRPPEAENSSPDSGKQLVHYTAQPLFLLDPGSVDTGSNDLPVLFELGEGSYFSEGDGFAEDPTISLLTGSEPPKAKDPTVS
# Outline: as §1
# SPIC = biological target: T2, SPIC (Homo sapiens, UniProt Q8N5J4 1-248); details: protein: recombinant; tags: N-terminal GST; dsDNA, one strand shown
# T2 sequence: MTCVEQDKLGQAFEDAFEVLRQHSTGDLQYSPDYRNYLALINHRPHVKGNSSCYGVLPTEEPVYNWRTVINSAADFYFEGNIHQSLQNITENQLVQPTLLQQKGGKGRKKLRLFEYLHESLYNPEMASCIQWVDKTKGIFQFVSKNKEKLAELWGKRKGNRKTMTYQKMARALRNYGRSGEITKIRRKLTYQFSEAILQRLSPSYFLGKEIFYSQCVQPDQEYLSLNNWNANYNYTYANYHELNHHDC
# Outline: as §1
# ELF4 = ELF4 (Homo sapiens, UniProt Q99607 1-663); details: protein: recombinant; tags: N-terminal GST; dsDNA, one strand shown
# ELF4, sequence (Q99607 whole entry): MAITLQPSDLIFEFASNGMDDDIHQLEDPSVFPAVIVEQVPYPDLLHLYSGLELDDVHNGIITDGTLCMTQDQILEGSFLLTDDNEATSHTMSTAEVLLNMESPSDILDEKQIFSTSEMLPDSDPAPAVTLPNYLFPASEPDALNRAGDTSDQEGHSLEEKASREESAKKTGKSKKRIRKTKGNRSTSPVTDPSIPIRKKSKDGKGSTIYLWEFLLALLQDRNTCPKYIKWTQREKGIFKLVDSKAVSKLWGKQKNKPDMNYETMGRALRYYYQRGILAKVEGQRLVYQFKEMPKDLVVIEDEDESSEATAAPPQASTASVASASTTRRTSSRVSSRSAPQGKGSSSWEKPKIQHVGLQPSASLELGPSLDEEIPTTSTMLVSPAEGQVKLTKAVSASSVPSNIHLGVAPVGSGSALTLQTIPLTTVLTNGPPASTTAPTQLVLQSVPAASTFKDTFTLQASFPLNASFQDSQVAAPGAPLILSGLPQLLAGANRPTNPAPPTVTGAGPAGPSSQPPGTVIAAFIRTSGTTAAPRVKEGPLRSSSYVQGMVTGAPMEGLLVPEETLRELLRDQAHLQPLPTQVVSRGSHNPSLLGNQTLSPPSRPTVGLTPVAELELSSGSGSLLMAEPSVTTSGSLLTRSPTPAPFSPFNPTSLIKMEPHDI
# Outline: as §1
# ELK4 = biological target: T3, ELK4 (Homo sapiens, UniProt P28324-2 1-405); details: protein: recombinant; tags: N-terminal GST; dsDNA, one strand shown
# T3 sequence: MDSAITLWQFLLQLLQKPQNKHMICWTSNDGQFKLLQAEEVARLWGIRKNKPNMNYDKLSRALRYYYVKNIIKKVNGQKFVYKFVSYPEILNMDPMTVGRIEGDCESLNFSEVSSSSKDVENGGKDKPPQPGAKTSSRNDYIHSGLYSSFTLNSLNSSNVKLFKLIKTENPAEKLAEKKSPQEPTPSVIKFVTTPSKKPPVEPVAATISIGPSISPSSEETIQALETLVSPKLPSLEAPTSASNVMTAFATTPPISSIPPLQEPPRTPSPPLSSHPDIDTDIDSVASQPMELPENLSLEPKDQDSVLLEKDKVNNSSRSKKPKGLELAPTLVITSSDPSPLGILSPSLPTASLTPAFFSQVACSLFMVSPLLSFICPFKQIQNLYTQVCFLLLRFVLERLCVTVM
# Outline: as §1
# ETV2 = biological target: T4, ETV2 (Homo sapiens, UniProt O00321 1-342); details: protein: recombinant; tags: N-terminal GST; dsDNA, one strand shown
# T4 sequence: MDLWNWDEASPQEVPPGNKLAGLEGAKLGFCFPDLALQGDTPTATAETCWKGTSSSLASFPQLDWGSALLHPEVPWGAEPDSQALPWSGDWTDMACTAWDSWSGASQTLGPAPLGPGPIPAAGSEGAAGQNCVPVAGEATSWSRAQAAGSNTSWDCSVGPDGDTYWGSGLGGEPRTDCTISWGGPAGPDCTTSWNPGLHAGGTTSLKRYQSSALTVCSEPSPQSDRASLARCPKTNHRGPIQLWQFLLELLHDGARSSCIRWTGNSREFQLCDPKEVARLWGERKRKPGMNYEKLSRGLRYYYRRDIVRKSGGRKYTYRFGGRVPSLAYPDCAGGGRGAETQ
# Outline: as §1
# ELF3 = biological target: T5, ELF3 (Homo sapiens, UniProt P78545 1-371); details: protein: recombinant; tags: N-terminal GST; dsDNA, one strand shown
# T5 sequence: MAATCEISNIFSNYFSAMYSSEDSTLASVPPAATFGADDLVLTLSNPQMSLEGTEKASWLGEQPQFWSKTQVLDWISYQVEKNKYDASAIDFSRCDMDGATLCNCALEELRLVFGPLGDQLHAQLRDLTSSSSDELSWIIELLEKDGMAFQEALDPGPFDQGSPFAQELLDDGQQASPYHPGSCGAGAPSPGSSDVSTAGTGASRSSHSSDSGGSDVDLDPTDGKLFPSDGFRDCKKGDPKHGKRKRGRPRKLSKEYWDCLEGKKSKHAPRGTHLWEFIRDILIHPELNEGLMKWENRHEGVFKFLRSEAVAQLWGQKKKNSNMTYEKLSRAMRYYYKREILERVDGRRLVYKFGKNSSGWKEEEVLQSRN
# Outline: as §1
# CRX = CRX (Homo sapiens, UniProt O43186 1-299); details: protein: recombinant; tags: N-terminal GST; dsDNA, one strand shown
# CRX, sequence (O43186 whole entry): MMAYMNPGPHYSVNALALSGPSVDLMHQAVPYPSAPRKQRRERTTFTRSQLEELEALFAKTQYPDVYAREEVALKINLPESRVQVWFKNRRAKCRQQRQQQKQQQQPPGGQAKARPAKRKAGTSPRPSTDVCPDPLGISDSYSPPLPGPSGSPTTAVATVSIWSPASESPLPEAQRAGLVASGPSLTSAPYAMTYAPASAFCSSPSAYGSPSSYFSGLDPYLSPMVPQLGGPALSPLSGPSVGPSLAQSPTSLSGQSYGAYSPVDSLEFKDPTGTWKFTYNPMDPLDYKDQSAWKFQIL
# Outline: as §1
# ETV1 = ETV1 (Homo sapiens, UniProt P50549 1-477); details: protein: recombinant; tags: N-terminal GST; dsDNA, one strand shown
# ETV1, sequence (P50549 whole entry): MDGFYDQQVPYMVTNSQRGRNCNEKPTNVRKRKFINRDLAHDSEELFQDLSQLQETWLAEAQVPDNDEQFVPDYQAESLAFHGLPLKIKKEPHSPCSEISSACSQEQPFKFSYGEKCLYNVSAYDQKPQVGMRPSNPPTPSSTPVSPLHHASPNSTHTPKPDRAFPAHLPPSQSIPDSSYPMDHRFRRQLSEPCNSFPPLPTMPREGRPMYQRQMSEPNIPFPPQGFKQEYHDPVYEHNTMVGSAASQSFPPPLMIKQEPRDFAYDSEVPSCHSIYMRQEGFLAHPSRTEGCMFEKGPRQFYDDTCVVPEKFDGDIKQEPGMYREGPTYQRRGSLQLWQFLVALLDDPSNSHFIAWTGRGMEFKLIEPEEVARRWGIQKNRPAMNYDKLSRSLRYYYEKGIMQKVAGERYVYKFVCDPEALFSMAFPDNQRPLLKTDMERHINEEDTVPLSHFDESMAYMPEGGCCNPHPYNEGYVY
# Outline: as §1
sequence,measurement,setting,value
GATTCC,binding signal,FEV,"1.09 fold enrichment (6-mer frequency, TF over GST control)"
same,binding signal,ETV5,"1.21 fold enrichment (6-mer frequency, TF over GST control)"
same,binding signal,HSF1,"1.34 fold enrichment (6-mer frequency, TF over GST control)"
same,binding signal,SPIC,"1.18 fold enrichment (6-mer frequency, TF over GST control)"
same,binding signal,ELF4,"1.19 fold enrichment (6-mer frequency, TF over GST control)"
same,binding signal,ELK4,"1.13 fold enrichment (6-mer frequency, TF over GST control)"
same,binding signal,ETV2,"1.13 fold enrichment (6-mer frequency, TF over GST control)"
same,binding signal,ELF3,"1.09 fold enrichment (6-mer frequency, TF over GST control)"
same,binding signal,CRX,"1.15 fold enrichment (6-mer frequency, TF over GST control)"
same,binding signal,ETV1,"1.21 fold enrichment (6-mer frequency, TF over GST control)"
